target: UTS2D; assay: pooled miR-30 sensor sort-seq; sequence = guide strand; conditions: shRNA

| Sequence | sensor-assay potency score (higher = more potent) |
| --- | --- |
| TAAGATATGGTCGTCCATGCAC | -0.532 |
| TTATTCAGTAGAGCCAGCAATA | -1.61 |
| TTGTATATTTTTTATCTGGAAA | -1.16 |
| TAGGAGTCCAAAGCAAACAGTG | -0.558 |
| TTAGGAGTCCAAAGCAAACAGT | -1.23 |

target: UXS1; assay: as above; conditions: shRNA

| Sequence | sensor-assay potency score (higher = more potent) |
| --- | --- |
| TAATTAACTGAGCAAATTCTAG | -1.25 |
| TAGATCGCTGACGTACTGGAAC | -0.778 |
| TTTTAGTTCACCATTTTCCTGG | 0.218 |
| TTAGTGGTTCAACCATCTCTTC | -1.31 |
| TAGGATTGTGTGTTCTTCTGGG | 0.906 |
| TTTGTTTAAACCTTCCTCCAGC | -0.24 |
| TATCTGGTCAACCTCGATGTAG | -1.33 |
| TTAACTGAGCAAATTCTAGGAT | 0.0899 |
| TATACATGTAGTTTGGAGGGGA | 0.245 |
| TAACTGAGCAAATTCTAGGATT | -0.862 |
| TTCAACCATCTCTTCAATCTTG | -0.0638 |
| TTGTCTGAGACCCGGATCCGTA | -1.19 |

Reference: the OligoGym collection
